Unmarked numbers belong to inactive results. How the calls were made is not given here. Bounds are passed on as bounds.
Potency means the concentration at half of the fitted maximal effect.

In this assay the test system is HIV-1 nucleocapsid protein NCp7 (binding to TG oligonucleotide). The assay can be described thus: HIV Nucleocapsid (AID 346).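 Further: potency is for inhibitors that block NC binding and lower polarization.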 Particulars: HIV-1 NC / fluorescein-TGTGTGTG probe, fluorescence polarization. In a few lines:
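Inhibition of nucleocapsid binding to single-stranded 5'-TGTGTGTG probe (10 nM) was measured by fluorescence polarization after 1 hr at room temperature with 100 nM protein under high-salt, zinc-containing, reducing conditions.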
On the technique in general: Fluorescence polarisation rises when a labelled molecule tumbles more slowly, as on binding a larger partner.
As to `O=c1c(-c2ccc(F)cc2)nc2cncnc2n1Cc1ccc(F)cc1`, the Potency is more than 20 µM.
The figure for `COc1ccccc1CNc1ccnc(-c2cccnc2)n1` is more than 20 µM; for `Cc1nc2cnc(N(C)C)nc2n(C[C@H]2CCCO2)c1=O` it is more than 20 µM.
Consider `Cn1cccc1C(=O)N1CCC2(CC1)CN(C(c1ccccc1)c1ccccc1)C2`, for which the Potency was more than 20 µM.
As to `COc1ccc(-c2nc3cnc(N4CCOCC4)nc3n(C[C@H]3CCCO3)c2=O)cc1`, the Potency is more than 20 µM.
`CCNc1ncc2nc(CCc3ccccc3)c(=O)n(-c3ccccc3)c2n1`: the Potency is more than 4 µM.
The value for `COc1ccc(-n2c(=O)c(-c3ccc(Cl)cc3)nc3cncnc32)cc1` was more than 4 µM; that for `COc1ccc(-n2c(=O)c(-c3cc(F)cc(F)c3)nc3cnc(N4CCNCC4)nc32)cc1` was more than 20 µM.
The figure for `COc1ccc(CNc2ncncc2-c2ccccc2C)c(OC)c1` is more than 20 µM; for `COc1cccc(-c2nc(NCCN3CCOCC3)c3ccccc3n2)c1` it is more than 20 µM; for `Cc1noc(C)c1-c1ccc2ncnc(NCc3ccccc3)c2c1` it is more than 20 µM.
The value for `O=C(c1cc(C(F)(F)F)cc(C(F)(F)F)c1)N1CCC2(CCCN(c3ncccn3)C2)CC1` was more than 20 µM.
Consider `COc1ccc(C(=O)N2CCC3(CC2)CN(C(=O)Nc2cccc(C#N)c2)C3)cc1`, for which the Potency was more than 20 µM.
On to `Cc1cnc(CNc2ncncc2-c2ccccc2C(F)(F)F)cn1`, for which the Potency was more than 20 µM.
Regarding `Fc1ccc(Nc2ncncc2-c2ccoc2)cc1`, the Potency was more than 20 µM.
The figure for `COc1cccc(Cn2c(=O)c(-c3ccccc3)nc3cnc(N4CCNCC4)nc32)c1` is more than 20 µM.
The value for `CC(C)NC(=O)N1CC[C@@]2(CCCN(C(=O)c3cccc(F)c3)C2)C1` was more than 20 µM; that for `COc1cccc(Nc2ncc3nc(-c4ccc(F)cc4)c(=O)n(C)c3n2)c1` was more than 4 µM.
The value for `COc1ncc2nc(-c3ccccc3)c(=O)n(CCc3ccccc3)c2n1` was more than 20 µM.
As for `Cc1nc2cnc(N3CCN(C)CC3)nc2n(Cc2cccs2)c1=O`, the Potency is more than 20 µM.
In the case of `N#CCCn1c(=O)c(-c2ccc(Cl)cc2)nc2cnc(Oc3cccc(Cl)c3)nc21`, the Potency was more than 4 µM.
`CS(=O)(=O)N1CCC[C@@]2(CCN(c3ccncc3)C2)C1`: the Potency is more than 20 µM.
The value for `COc1ccccc1-c1cncnc1NCc1cnc(C)cn1` was more than 20 µM.
The figure for `O=C(Nc1ccccc1)N1CCCC2(CCN(S(=O)(=O)c3ccccc3)CC2)C1` is more than 20 µM.
Turning to `COCCn1c(=O)c(-c2ccc(Cl)cc2)nc2cnc(OC)nc21`, the Potency is more than 20 µM.
Consider `CN(C)c1ccnc(-c2cccc(NS(C)(=O)=O)c2)n1`, for which the Potency was more than 20 µM.
The figure for `N#CCCn1c(=O)cnc2cnc(N3CCOCC3)nc21` is more than 20 µM; for `O=C(c1csnn1)N1CCC2(CC1)CCN(c1ccccn1)CC2` it is more than 20 µM.
`COCC(=O)N1CCC2(CCCN(C(=O)Nc3ccccc3)C2)CC1`: the Potency is more than 20 µM.
The value for `Cc1nc2cnc(N3CCN(C)CC3)nc2n(C2CC2)c1=O` was more than 20 µM; that for `COc1ccccc1CCn1c(=O)c(-c2cccc(F)c2)nc2cncnc21` was more than 20 µM.
The value for `COCCn1c(=O)c(C)nc2cnc(OC)nc21` was more than 20 µM; that for `O=c1c(-c2ccc(F)cc2)nc2cnc(Nc3ccccc3)nc2n1C[C@H]1CCCO1` was more than 20 µM; that for `O=C(c1ccncc1)N1CCC2(CCCN(c3ncccn3)C2)CC1` was more than 20 µM.
On to `Cc1noc(C)c1C(=O)N1CCC2(CC1)CN(c1ccccc1)C2`, for which the Potency was more than 20 µM.
The value for `COCC(=O)N1CCC2(CC1)CCN(c1ccccn1)CC2` was more than 20 µM; that for `O=C(Nc1ccccc1)N1CCCC2(CCNCC2)C1` was more than 20 µM.
The value for `COc1cccc(-c2nc(NCCNC(C)=O)c3ccccc3n2)c1` was more than 20 µM.
The value for `COc1ccc(Oc2ncc3nc(-c4cccc(C#N)c4)c(=O)n(CCC#N)c3n2)cc1` was more than 20 µM; that for `Cc1nc2cnc(N3CCOCC3)nc2n(CCc2ccccc2)c1=O` was more than 20 µM.

These data come from PubChem BioAssay (NCATS).
